Lassa entry: inhibitors of Lassa virus binding or entry into cells; Potency, µM (series often up to 49.2 µM), for the others: top-dose activity change, negative = inhibition, most hits filed as inhibitors; AID 720533; 18,000 tested, 4.1% active; Lassa virus pseudotyped entry inhibition, cell-based qHTS
Marburg entry: inhibitors of Marburg virus binding or entry into cells. 18,000 tested, 6.5% active. Marburg virus pseudotype entry/binding inhibition, cell-based. Potency, µM (titrated, usually from 49.2 µM), inactives show top-dose activity change, negative = inhibition, hits mostly inhibitors. AID 720532
Active calls of the source: *; ? = inconclusive; ! = a repeat was not active; [ ] = another dose, or the depositor's remark. This is a sample that favours compounds with a hit; in the whole collection about 8% have one here. Calls come from the whole dose curve; tested in HEK293 cells. % is set by controls: 0 for no effect and ±100 for the full control effect; potency is the fitted concentration of half-maximal effect.

SMILES	Lassa entry	Marburg entry
O=C(c1ccc(OCCN2CCCCC2)cc1)c1c(-c2ccc(O)cc2)sc2cc(O)ccc12	32µM*!	14µM*
COC(=O)C(C)c1ccc(C(=O)c2cccs2)cc1 (stereo not given)	0%	4%
O=c1n(CCCN2CCN(c3cccc(Cl)c3)CC2)nc2ccccn12	0%	10%
CCOc1ccc(C(=O)OCCN(CC)CC)cc1	-11%	-7%
COC[C@@H](OC(C)=O)[C@H]1OCc2ccccc2[C@@H]1C=Cc1ccccc1	11%[8.59 µM]	14%[8.59 µM]
COc1cc(=O)n2c(c1C(=O)NCc1nonc1C)CCN(Cc1c[nH]c3ccccc13)CC2	?	1%
CCN(CC)CCOC(=O)C(C)(c1ccccc1)c1ccccc1	?	28µM*
